From PubChem BioAssay AID720513 (Broad Institute, 2013)
The whole screen tested about 2,100 compounds, of which about 480 (23%) were called active. Another 5% or so got no clear call; they are omitted.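 Rule for the calls: active = fitted curve reaches 40% activation at or below the top valid concentration, in every replicate test; inconclusive = replicate tests disagree on the call; inactive = the rest, including activity in the opposite direction.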 The list is a sample of the results. Entries with a potency or affinity are not part of this list.

assay: PGC1a acetylation increase, cellular AlphaLISA – cell-based, cherry-picked samples, set 6, dose response (AID 720513); details: U2OS PGC1a acetylation AlphaLISA, overnight, 0 = neutral, -100 = inhibitor control; series mostly up to 19.5 µM;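 note: cells made to overexpress flag tagged PGC1a plus GCN5 acetyltransferase by viral infection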

SMILES | outcome
Cc1noc(C)c1NC(=O)N(C)C[C@@H]1OCCCC[C@@H](C)Oc2ccc(N(C)C)cc2C(=O)N([C@@H](C)CO)C[C@H]1C | inactive
COc1ccc(C(=C(CC(=O)O)C(=O)OC(C)(C)C)c2cc(OC)c(OC)c(OC)c2)cc1OC | inactive
CCCOc1ccc(/C=C/C(=O)O)cc1OC | inactive
CN(C)C(=O)C[C@H]1CC[C@H](NC(=O)C2CCC2)[C@@H](CO)O1 | inactive
COc1ccc2cc3c(N)nn(C(=O)c4ccccc4Cl)c3nc2c1 | inactive
CCc1c(C)nc(SCC(=O)Nc2ccc3c(c2)OCCO3)[nH]c1=O | inactive
COc1ccc(NCc2nnc(SCC(=O)Nc3cc(C)cc(C)c3)o2)cc1 | inactive
CCN1C(=O)c2cccc3c(S(=O)(=O)Nc4ccccn4)ccc1c23 | inactive
Cc1ccc(O)c(NC(=O)c2ccc3c(c2)C(=O)N(CC(C)C)C3=O)c1 | inactive
CCN1CCN(C(=O)c2c(-c3c(F)cccc3Cl)noc2C)CC1 | inactive
C[C@H](CO)N1C[C@H](C)[C@H](CN(C)C(=O)NC2CCCCC2)Oc2cc(C#Cc3ccc(F)cc3)ccc2S1(=O)=O | inactive
Nc1ccccc1-c1ccn[nH]1 | inactive
CC1=NN(C(=O)c2ccc(C)cc2)C(O)(C(F)(F)OC(F)(F)F)C1 (stereo not given) | inactive
O=C(c1ccco1)N1N=C(c2ccc(Cl)cc2)CC1(O)C(F)(F)F (stereo not given) | inactive
COc1ccc(-c2ccc(CCC(=O)O)n2NC(=O)c2ccc(C(C)(C)C)cc2)cc1 | inactive
COc1ccc(C(C)(O)c2nc(-c3cccc(O)c3)cs2)cc1 (stereo not given) | inactive
O=C(Nc1ccc(F)cc1)N[C@H]1C=C[C@H](CC(=O)N2CCCCC2)O[C@H]1CO | inactive
CCSc1ccccc1C(=O)NCCCn1ccnc1 | inactive
COc1cccc(-c2cc(C(=O)NCCCn3ccnc3)no2)c1 | inactive
Cc1ccccc1-c1nc(C(=O)NCC2CCCO2)cc2c1[nH]c1ccccc12 (stereo not given) | inactive
C[C@@H]1CN([C@@H](C)CO)S(=O)(=O)c2ccc(-c3ccc(F)cc3)cc2O[C@H]1CN(C)C(=O)C1CCCCC1 | inactive
C#CCN(C[C@@H]1[C@@H](OC(=O)NC2CCCC2)[C@@H](OC(=O)NC2CCCC2)Cn2c(=O)ccc(=O)n21)S(=O)(=O)c1ccc(C)cc1 | inactive
O=C1N(Cc2ccccc2)Cc2ccccc2[C@@H]2OC(c3ccc(OCCCO)cc3)=N[C@]12Cc1ccccc1 | inactive
CCCC#Cc1ccc2c(c1)O[C@@H](CN(C)C(=O)C1CC1)[C@@H](C)CN([C@@H](C)CO)S2(=O)=O | inactive
COC(c1ccccc1)c1nnc(CCC(=O)N(C)C(C2CC2)C2CC2)o1 (stereo not given) | inactive
